Experimental data from the supplement of paper PMC6555819.

Legend:
Assay in all cases: PBM binding z-score (relative to random genomic background probes); higher = stronger binding; sequences stand for … in GC…GCGATTGACAGCGTAGAATGAAGG
[1] = test system: FXR:RXRa (NR concentration 270 nM, RXRa partner concentration 90 nM)
Method in brief: (§1)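 Binding z-scores were set against random background probes. The data came from custom Agilent 4×180K protein-binding microarrays carrying double-stranded probes with 34-nt variable regions, incubated 1 h with ligand-free nuclear receptor dimers. Partner-specific antibodies detected binding, and scanned fluorescence was regression-normalized.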

[2] = test system: LXRa:RXRa (NR concentration 270 nM, RXRa partner concentration 90 nM)
Method in brief: as §1

[3] = test system: LXRa homodimer (NR concentration 270 nM)
Method in brief: as §1

[4] = test system: LXRb:RXRa (NR concentration 270 nM, RXRa partner concentration 90 nM)
Method in brief: as §1

[5] = test system: LXRb homodimer (NR concentration 270 nM)
Method in brief: as §1

[6] = test system: PPARa:RXRa (NR concentration 270 nM, RXRa partner concentration 90 nM)
Method in brief: as §1

[7] = test system: PPARg:RXRa (NR concentration 180 nM, RXRa partner concentration 90 nM)
Method in brief: as §1

[8] = test system: PPARg:RXRa 270nM:90nM, anti-RXR (NR concentration 270 nM, RXRa partner concentration 90 nM)
Method in brief: as §1

[9] = test system: PPARg:RXRa 30nM:10nM, anti-RXR (NR concentration 30 nM, RXRa partner concentration 10 nM)
Method in brief: as §1

[10] = test system: PPARg:RXRa 90nM:30nM, anti-RXR (NR concentration 90 nM, RXRa partner concentration 30 nM)
Method in brief: as §1

[11] = test system: PPARg:RXRa DBDmut IVT, anti-RXR (DBD mutation: RXRa K156A/R161A, NR concentration 270 nM, RXRa partner concentration 90 nM)
Method in brief: as §1

[12] = test system: PPARg:RXRa IVT, anti-PPARg (NR concentration 270 nM, RXRa partner concentration 90 nM)
Method in brief: as §1

[13] = test system: PPARg DBDmut:RXRa IVT, anti-PPARg (DBD mutation: PPARg1 K132A/R137A, NR concentration 270 nM, RXRa partner concentration 90 nM)
Method in brief: as §1

[14] = test system: PPARg DBDmut IVT, anti-PPARg (DBD mutation: PPARg1 K132A/R137A, NR concentration 270 nM)
Method in brief: as §1

[15] = test system: PPARg homodimer (NR concentration 180 nM)
Method in brief: as §1

[16] = test system: PXR:RXRa (NR concentration 270 nM, RXRa partner concentration 90 nM)
Method in brief: as §1

[17] = test system: PXR homodimer (NR concentration 270 nM)
Method in brief: as §1

[18] = test system: RARa:RXR (NR concentration 270 nM, RXRa partner concentration 90 nM)
Method in brief: as §1

[19] = test system: RARa homodimer (NR concentration 270 nM)
Method in brief: as §1

[20] = test system: RARb:RXRa (NR concentration 270 nM, RXRa partner concentration 90 nM)
Method in brief: as §1

Row | Sequence | PBM binding z-score [1] | PBM binding z-score [2] | PBM binding z-score [3] | PBM binding z-score [4] | PBM binding z-score [5] | PBM binding z-score [6] | PBM binding z-score [7] | PBM binding z-score [8] | PBM binding z-score [9] | PBM binding z-score [10] | PBM binding z-score [11] | PBM binding z-score [12] | PBM binding z-score [13] | PBM binding z-score [14] | PBM binding z-score [15] | PBM binding z-score [16] | PBM binding z-score [17] | PBM binding z-score [18] | PBM binding z-score [19] | PBM binding z-score [20]
1 | GCTTACGTGTCAAAGGTTATAGCATGAATAGAAT | 3.42 | 3.02 | -0.0204 | 2.94 | -0.0977 | 5.34 | 9.21 | 8.05 | 7.61 | 9.07 | 1.72 | 3.96 | 0.407 | 0.944 | 3.44 | 2.98 | -0.204 | 4.56 | 0.318 | 2.14
2 | AGTCAAAGTTCATCTAGTTAACGTAAGATATGCT | 6.78 | 6.1 | 5.42 | 3.68 | 2.06 | 4.77 | 6.49 | 5.96 | 3.55 | 5.46 | 0.113 | 2.78 | 1.61 | 1.25 | 3.6 | 5.26 | 9.11 | 3.45 | 2.15 | 4.85
3 | GCTGCTAGGTCAGGTTGGTCACCTAACGGGTACG | 1.01 | 0.907 | -0.299 | 0.43 | -0.281 | 1.56 | 0.627 | 1.15 | -0.264 | 0.22 | 2.48 | 2.8 | -1.27 | -1.36 | 0.888 | 0.48 | -0.213 | 1.27 | 0.0555 | 3.39
4 | CGTCCAAGGTCAAGGTCATTGAAAGAGACTCGAA | 7.9 | 6.06 | 2.42 | 5.26 | 1.4 | 6.18 | 6.59 | 6.7 | 3.18 | 5.62 | 3.44 | 5.03 | 0.777 | -0.505 | 4.46 | 5.75 | 2.42 | 5.73 | 2.35 | 5.56
5 | CAAACTAGGTCACGAAATGTCAAAGTCGAATGAC | 4.45 | 5.4 | 1.06 | 3.49 | 0.702 | 5.42 | 9.32 | 7.56 | 6.2 | 7.61 | 8.65 | 9.32 | 6.88 | 5.58 | 3.3 | 2.74 | 0.475 | 3.64 | 1.83 | 4.39
6 | TAGCCTAGGTCAGAACGGGCCAGTATACGCTATA | 1.13 | 0.618 | -0.471 | 0.47 | -0.65 | 1.31 | 0.763 | 0.742 | -0.161 | 0.153 | 0.749 | 1.5 | -0.735 | -1.15 | 0.155 | 0.457 | -0.462 | 0.873 | -0.513 | 2.75
